Measurements published in PubChem BioAssay (NCATS).
Values joined by “and” are separate entries in the source; they are usually repeats but may differ in a detail not shown here. Equal entries are not always repeated. Inconclusive results are not listed. Where a call stands in place of a potency, no number is given. Unmarked numbers belong to inactive results. Active and inactive are the calls of the source. The call rests on the fitted dose curve; in most records, active means well fitted curve in the direction sought with a large enough effect; inconclusive means small, poorly fitted or top-dose-only effect, or another doubt; inactive means no such curve, though single readings can be large; an effect the other way counts as inactive or inconclusive.

What was measured:
UISO = assay: qHTS assay to identify novel small-molecules to repurpose for Merkel cell carcinoma treatment (AID 1296009); conditions: MCC and control cell lines, CellTiter-Glo viability, 72 h; series mostly up to 46 µM; further: nearly all actives have a fitted effect of over 60% in size
Method in brief: (§1)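 Cell viability, measured as CellTiter-Glo luminescence, was normalized between DMSO and no-cell wells. The cells had been exposed to 8- or 11-point compound dilutions for 72 hr at 37 degree celsius.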

WaGa = assay: as above; conditions: MCC and control cell lines, CellTiter-Glo viability, 72 h; series mostly up to 46 µM
Method in brief: as §1

C33A = assay: Primary qHTS to identify gynecologic anti-cancer compounds using libraries of approved drugs and bioactive compounds (AID 1345084); conditions: Gynecologic cancer cell panel viability, ATPlite luminescence, 48 h; series mostly up to 57.5 µM; further: nearly all actives have a fitted effect of over 55% in size
Method in brief: (§2)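 Measured: luminescence after ATPlite addition (15 min, RT). Exposure: 48 h, 37 C, 5% CO2.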

CASKI = assay: as above; conditions: Gynecologic cancer cell panel viability, ATPlite luminescence, 48 h; series mostly up to 57.5 µM
Method in brief: as §2

Es-2 = assay: as above; conditions: Gynecologic cancer cell panel viability, ATPlite luminescence, 48 h; series mostly up to 57.5 µM
Method in brief: as §2

HeLa = assay: as above; conditions: Gynecologic cancer cell panel viability, ATPlite luminescence, 48 h; series mostly up to 57.5 µM
Method in brief: as §2

Hek293T = assay: as above; conditions: Gynecologic cancer cell panel viability, ATPlite luminescence, 48 h, control line for the selectivity index; series mostly up to 57.5 µM
Method in brief: as §2

JEG-3 = assay: as above; conditions: Gynecologic cancer cell panel viability, ATPlite luminescence, 48 h; series mostly up to 57.5 µM
Method in brief: as §2

OV90 = assay: as above; conditions: Gynecologic cancer cell panel viability, ATPlite luminescence, 48 h; series mostly up to 57.5 µM
Method in brief: as §2

PA-1 = assay: as above; conditions: Gynecologic cancer cell panel viability, ATPlite luminescence, 48 h; series mostly up to 57.5 µM
Method in brief: as §2

SKOV3 = assay: as above; conditions: Gynecologic cancer cell panel viability, ATPlite luminescence, 48 h; series mostly up to 57.5 µM
Method in brief: as §2

Tov-21-G = assay: as above; conditions: Gynecologic cancer cell panel viability, ATPlite luminescence, 48 h; series mostly up to 57.5 µM
Method in brief: as §2

Tov112D = assay: as above; conditions: Gynecologic cancer cell panel viability, ATPlite luminescence, 48 h; series mostly up to 57.5 µM
Method in brief: as §2

CAOV3 = assay: as above; conditions: Gynecologic cancer cell panel viability, ATPlite luminescence, 48 h; series mostly up to 57.5 µM
Method in brief: as §2

[1] = qHTS assay to identify inhibitors of the type 1 interferon - major histocompatibility complex class I in skeletal muscle: Counter screen cell viability and HiBit confirmation (AID 1347412); conditions: iHSKM muscle cells + IFN-b, HiBiT or CellTiter-Glo, 24 h; further: nearly all actives have a fitted effect of over 60% in size
Method in brief: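 Human myoblast knock-in line, 4.0 ng/ml IFN-beta stimulation, 24 h compound treatment. Endpoints: HiBiT lytic luminescence (HLA-B level) and CellTiter Glo (ATP). Dosing 12 concentrations, 3-fold steps, 46 uM highest final.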
Potency means the concentration at half of the fitted maximal effect.

| SMILES | Potency (UISO) | Potency (WaGa) | Potency (C33A) | Potency (CASKI) | Potency (Es-2) | Potency (HeLa) | Potency (Hek293T) | Potency (JEG-3) | Potency (OV90) | Potency (PA-1) | Potency (SKOV3) | Potency (Tov-21-G) | Potency (Tov112D) | Potency (CAOV3) | Potency ([1]; HiBiT) | Potency ([1]; Viability) |
| --- | --- | --- | --- | --- | --- | --- | --- | --- | --- | --- | --- | --- | --- | --- | --- | --- |
| O=C1CCC[C@@H]2[C@H]3CCC[N+]4([O-])CCC[C@@H](CN12)[C@@H]34 (stereo partly specified) | inactive | inactive | inactive | inactive | inactive | inactive | inactive | inactive | inactive | inactive | inactive | inactive | inactive | – | – | – |
| Cc1ccc(CN2CCNCC2)cc1NC(=O)CNc1ccc(F)c(F)c1 | inactive | inactive | inactive | inactive | inactive | inactive | inactive | inactive | inactive | inactive | inactive | inactive | inactive | – | – | – |
| CC(C)(O)CCc1ccc(OCc2cc(-c3cccc(OC(F)F)c3)c3ncccc3c2)cc1 | inactive | inactive | inactive | inactive | inactive | inactive | inactive | – | inactive | inactive | – | inactive | inactive | inactive | – | – |
| CC1(C)CCC(c2ccc(Cl)cc2)=C(CN2CCN(c3ccc(C(=O)NS(=O)(=O)c4ccc(N[C@H](CCN5CCOCC5)CSc5ccccc5)c(S(=O)(=O)C(F)(F)F)c4)cc3)CC2)C1 | inactive | 0.118 µM (active) | – | 14.1 µM (active) | inactive | – | – | – | – | – | – | inactive | – | 12.6 µM (active) | – | – |
| Cn1c2ccccc2c2c3c(c4c5ccccc5n(CCC#N)c4c21)CNC3=O | 2.09 µM (active) | 6.62 µM (active) | inactive | inactive | – | inactive | inactive | inactive | inactive | – | 17.8 µM (active) | – | inactive | – | – | – |
| NC(=O)Nc1cc(-c2cccc(F)c2)sc1C(=O)N[C@H]1CCCNC1 | 4.18 µM (active) | 5.26 µM (active) | 1.12 µM (active) | 1.78 µM (active) | 0.631 µM (active) | 1.78 µM (active) | 1 µM (active) | – | 2.82 µM (active) | 2.82 µM (active) | 0.631 µM (active) | – | 1.78 µM (active) | – | 1.76 µM (active) | – |
| CC1COC2(CCN(c3nc(=O)c4cc(C(F)(F)F)cc([N+](=O)[O-])c4s3)CC2)O1 (stereo unspecified) | inactive | inactive | inactive | inactive | inactive | inactive | inactive | inactive | – | inactive | inactive | – | inactive | inactive | – | – |
| Nc1ccccc1NC(=O)c1ccc(CNC(=O)OCc2cccnc2)cc1 | 2.35 µM (active) | 0.296 µM (active) | 17.8 µM (active) | inactive | 11.2 µM (active) | 10 µM (active) | – | 15.8 µM (active) | 0.631 µM (active) | 3.16 µM (active) | – | 8.91 µM (active) | – | – | – | – |
| C[C@@H](Oc1cc(-c2cnn(C3CCNCC3)c2)cnc1N)c1c(Cl)ccc(F)c1Cl | 14.8 µM (active) | 23.5 µM (active) | 20 µM (active) | 14.1 µM (active) | – | 3.55 µM (active) and 14.1 µM (active) | 25.1 µM (active) | 28.2 µM (active) | 25.1 µM (active) | 14.1 µM (active) | – | 14.1 µM (active) | inactive | – | 17.6 µM (active) | 27.9 µM (active) |
| COc1cccc(Nc2c(C(N)=O)cnc3c(C)cc(S(=O)(=O)c4cccc(C(=O)N(C)C)c4)cc23)c1 | inactive | inactive | inactive | inactive | inactive | inactive | inactive | inactive | inactive | inactive | inactive | inactive | inactive | – | – | – |
| COc1cc(Nc2ncc(F)c(Nc3ccc4c(n3)N(COP(=O)(O)O)C(=O)C(C)(C)O4)n2)cc(OC)c1OC | inactive | inactive | – | 17.8 µM (active) | – | 3.55 µM (active) | – | – | 12.6 µM (active) | 11.2 µM (active) | 10 µM (active) | 14.1 µM (active) | – | 11.2 µM (active) | – | – |
| CC(C)(C)c1cc(NC(=O)Nc2ccc(-c3cn4c(n3)sc3cc(OCCN5CCOCC5)ccc34)cc2)no1 | inactive | inactive | inactive | inactive | inactive | inactive | inactive | inactive | inactive | inactive | inactive | inactive | inactive | – | – | – |
| Cn1c(CNc2ccc(C(=N)N)cc2)nc2cc(C(=O)N(CCC(=O)O)c3ccccn3)ccc21 | inactive | inactive | inactive | inactive | inactive | inactive | inactive | inactive | inactive | inactive | inactive | inactive | inactive | – | – | – |
| COc1ccc2c(OCc3nnc4ccc(-c5ccccc5)nn34)ccnc2c1 | inactive | inactive | inactive | inactive | inactive | inactive | inactive | inactive | inactive | inactive | – | inactive | inactive | inactive | – | – |
| CC(=O)Nc1sc2c(c1-c1nc3ccccc3s1)CNC2 | 8.33 µM (active) | – | inactive | inactive | – | inactive | – | inactive | inactive | 31.6 µM (active) | – | – | inactive | inactive | – | – |
